Only some compounds are listed: those with a hit (about 3.5% of all), similar ones and a draw of the others.
BoNT F protease: BoNT/F light chain protease inhibitors, primary screen, biochemical, flow cytometry, MLPCN library | actives 0.22% (n = 360,000) | inhibition, % at 10 µM | Botulinum neurotoxin type F light chain protease (Clostridium botulinum) | Multiplex microsphere protease cleavage assay; in the data active = inhibition above about 35%, passing the limit was not always enough; inconclusive = no clear call, values can overlap the other calls; also: plate controls were buffer without enzyme for full effect and enzyme alone for no effect
BoNT A protease: BoNT/A light chain protease inhibitors, primary screen, biochemical, flow cytometry, MLPCN library; multiplex microsphere protease substrate cleavage; inhibition, % at 10 µM; actives 0.17% (n = 360,000); also: plate controls were buffer without enzyme for full effect and enzyme alone for no effect
Anthrax LF inh2: Bacillus anthracis LF protease inhibitors, primary screen, biochemical, multiplex microsphere, MLPCN library | Lethal factor (Bacillus anthracis), P15917 | inhibition, % at 10 µM | multiplex microsphere protease cleavage assay | actives 0.12% (n = 360,000) | AID 588501, 2011; also: plate controls were buffer without enzyme for full effect and enzyme alone for no effect
SARS 3CLpro inh: SARS-CoV 3CLpro protease inhibitors, primary screen, biochemical, quenched FRET | Replicase polyprotein 1ab (Severe acute respiratory syndrome coronavirus), P0C6X7 | inhibition, % at 6 µM | actives 0.14% (n = 290,000) | recombinant SARS-CoV 3CLpro, quenched FRET peptide cleavage; in the data active = inhibition above about 12%
Autofluor counter: counter-screen for toxin protease inhibitors: compound fluorescence; compound autofluorescence counterscreen, microsphere flow cytometry; stronger effect = higher value; fluorescence intensity (concentration not given with the values); actives 3.1% (n = 360,000); in the data active = fluorescence intensity above about 16000; inconclusive = no clear call, values can overlap the other calls
* marks the source's active call; other numbers are inactive results; ? = inconclusive; nt = no result given; ! = a repeat was not active. Rule as the data show it, unless noted: active = inhibition above about 30%; inconclusive = no clear call, values can overlap the other calls; inactive = below that.

SMILES	BoNT F protease	BoNT A protease	Anthrax LF inh2	SARS 3CLpro inh	Autofluor counter
O=C(c1ccc(NS(=O)(=O)c2cccc(C(F)(F)F)c2)cc1)N1CCCC1	1	3	2	4	5405
Cc1cc(C)c2[nH]c(=O)c(CN(CC3CCCO3)S(=O)(=O)c3ccc4c(c3)OCCO4)cc2c1 (centres undefined)	7	7	-7	0	21471*
Cc1oc(-c2cccs2)nc1CN1CCC(C(=O)N2CCCC2)CC1	-4	0	6	2	5362
Cc1ccc(NC(=O)CSc2nnc(-c3ccncc3)o2)cc1	8	6	-18	4	13604
Cc1ccc(Cn2ccc(NC(=O)c3cc(-c4ccc(Br)cc4)on3)n2)cc1	-5	-3	-2	1	16876*
O=C(CSc1nnc(-c2ccccn2)n1Cc1ccco1)Nc1ccc2c(c1)OCO2	-3	-1	-3	-2	20585*
CC1(C)C2([N+](=O)[O-])CN3CC1([N+](=O)[O-])CN(C2)C3c1ccccc1 (centres undefined)	6	4	1	-2	22107*
CCCC(=O)Nc1nc(-c2ccccc2)ns1	-18	-1	-2	4	2564
CCN1CCN(Cc2c(O)ccc3c2O/C(=C\C=C\c2ccccc2)C3=O)CC1	5	35*	12	-2	2071
Cc1cc2nc3ccc(=[N+](C)C)cc-3sc2cc1N	-10	61*	20	-1	3584
Cc1[nH]c2ccccc2c1Cc1nnc(SCC(=O)NCc2ccco2)o1	-8	-1	-8	-1	5439
O=C(CN1C(=O)NC2(CCCCC2)C1=O)Nc1ccccc1N1CCCCC1	1	-2	-2	nt	6507
O=C(Nc1sc2c(c1C(=O)O)CCCC2)c1cccs1	-3	-1	-2	7	24122*
CCN1C(=O)[C@H]2[C@@H](c3ccc(OC)cc3)N[C@]3(CCCN(Cc4ccc(C)cc4)C3=O)[C@H]2C1=O	-8	-1	3	nt	3067
CCn1cc(CCC(=O)NCCc2ccccc2)c2ccccc21	-20	-2	-3	-4	3759
Cc1ccc(S(=O)(=O)Nc2cc(-c3ccccc3)nn2C)cc1	nt	nt	nt	0	nt
O=C(CSc1nnc2c(Cl)cc(C(F)(F)F)cn12)Nc1ccc2c(c1)OCO2	2	?	-4	-4	20358*
Cc1[nH]n(-c2ccc([N+](=O)[O-])cc2)c(=O)c1C=NCCN1CCN(C(=O)c2ccc(F)cc2)CC1	-2	?	0	-1	20052*
Nc1nc(Cl)cc(N2CCC(c3cc(-c4ccc(Cl)cc4Cl)n[nH]3)CC2)n1	-6	-2	-3	2	21717*
CCCN(CCO)Cc1ccc(Cl)c(Cl)c1	4	0	-2	4	7961
Cc1nc2c(C(=O)O)cnn2c(C)c1Cc1ccccc1F	8	?	-13	nt	19848*
Cc1ccc(Oc2coc3cc(OC(=O)c4cccs4)ccc3c2=O)cc1	-4	1	-2	-5	16461*
O=C(NCc1ccccc1)C1CCCN1S(=O)(=O)c1ccc(F)cc1 (centres undefined)	6	0	3	5	3503
Cc1sc2c(c1C)C(c1ccc(C(C)(C)C)cc1)=NCC(=O)N2CC(=O)Nc1nccs1	-3	-1	-2	-3	22414*
CCOC(=O)c1cc(C)n(Cc2ccc(OCC)c(OC)c2)c1C	10	10	-16	1	17147*
SMILES	BoNT F protease	BoNT A protease	Anthrax LF inh2	SARS 3CLpro inh	Autofluor counter
CCOCc1nnc(NC(=O)CSCc2ccccc2)s1	4	?	-2	-2	20554*
CC(=O)Nc1cc(-c2ccc(N3CCN(C)CC3)cc2)cn2c(-c3ccc(F)c(Cl)c3)cnc12	-17	0	-12	nt	2941
COc1ccccc1/C=c1\sc2nc(-c3cccs3)nn2c1=O	nt	nt	nt	2	nt
CCOc1cc(C=O)ccc1OCCCN1C(=O)NC(C)(C)C1=O	4	2	5	-1	22259*
CC(C)(C)[C@H]1C=C(C(=O)N2CCOCC2)O[C@@H](OCc2ccc(CO)cc2)C1	9	0	8	4	3752
O=C(COc1ccc(Cl)cc1Cl)N/N=C1\CCCc2ccccc21	3	0	-4	0	4037
NC(=O)COc1cccc2cccnc12	12	15	-11	1	16622*
CCOC(=O)CC(=O)CSc1ccc2nnc(-c3ccc(F)cc3)n2n1	5	1	0	9	10492
CC(C)C1C(c2ccccc2)N(C)C(c2ccccc2)CC1(O)c1ccccc1 (centres undefined)	1	2	0	4	21931*
O=C(N/N=C/c1ccccn1)c1cccc([N+](=O)[O-])c1	1	0	-1	-1	3369
CN(C)/C=N/c1c(C(=O)NCc2ccccc2)nnn1Cc1ccccc1	12	8	2	6	18876*
CCOc1ccc2nc(NC(=O)Cn3[nH]c(=O)c4ccccc4c3=O)sc2c1	-5	0	-3	1	4959
CC1(C)NC(=O)N(CCOCCSc2ccccc2)C1=O	-6	-3	0	4	24307*
O=c1c2ccccc2c(-c2ccccc2)nn1-c1ccccc1	4	0	5	2	5486
COc1ccc(CN(C)C(=O)c2ccccc2Sc2ccccc2C#N)cc1OC	-2	2	1	2	5972
Cc1ccc(S(=O)(=O)N(C)C)cc1NC(=O)COC(=O)C1CC1	9	2	6	nt	6422
c1ccc(Cn2c(-c3cncs3)nc3ccccc32)cc1	-4	-3	1	2	20700*
CCOc1ccc(N2C(=O)Nc3ccccc3C2(O)C(=O)NCc2ccccc2)cc1 (centres undefined)	8	0	3	-2	3520
COc1ccc(NC(=O)CSc2nc3ccsc3c(=O)n2Cc2ccccn2)c(OC)c1	1	-1	-8	-2	3193
CCOC(=O)c1c(NC(=O)CSc2nnc(Cc3ccccc3)o2)sc(C(C)=O)c1C	-11	?	-3	-3	18103*
O=C(CN1CCCCCC1)N1c2ccccc2C=Cc2ccccc21	2	?	1	0	19591*
O=C(Nc1cccc(Cl)c1)C1CCCN(S(=O)(=O)c2ccc(F)cc2)C1 (centres undefined)	-4	0	0	3	20734*
CCOC(=O)c1c(-c2ccccc2)oc2ccc(O)c(CN3CCCC3)c12	-7	-2	-4	0	17165*
CN=C1SC(CC(=O)Nc2ccc(C(C)=O)cc2)C(=O)N1C (centres undefined)	-13	0	0	2	4817
CC(C)(C)NC(=O)CSc1nnc(Cc2ccc3c(c2)OCO3)n1C1CCCCC1	-5	-2	-5	-5	20511*
Cc1ccccc1C(O)c1ccncc1 (centres undefined)	4	3	-1	-1	19164*
CC(=O)Nc1ccc(S(=O)(=O)Oc2ccc(C(=S)N3CCCCC3)cc2)cc1	-16	-1	0	-3	2657
CCSc1ccc(-c2cc(NC=O)c3ncc(-c4cc(OC)c(OC)c(OC)c4)n3c2)cc1	3	1	1	nt	3946
CN(Cc1c(F)cccc1Cl)c1ccc(S(=O)(=O)N2CCOCC2)cn1	-19	-5	3	-2	13323
